The values that follow come from PubChem BioAssay (EPA / NIEHS).

Where “and” joins values, the source holds several entries; their conditions need not be identical. Equal values may be shown once. Calls of active or inactive are those of the source. Rule for the calls: active = hit-call score of the fitted dose curve at least 0.9, where 1 is the maximum; inactive = score below 0.9.

Assay [1] is described as follows: BSK_hDFCGF_SRB: Viability Assessment in the BioMAP Diversity Plus: hDFCGF Assay (AID 2283061).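 Note: cells exposed to compound for 24 h before the read.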 As to conditions: primary human foreskin fibroblasts. Summed up:
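Primary human foreskin fibroblasts; 24 h post-dose; fixed 10% TCA, stained 0.1% SRB, A560 read; total protein as overt cytotoxicity measure; curves fit bidirectionally vs DMSO control.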

Read-out in assay [2]: TIMP metallopeptidase inhibitor 1 (TIMP1), TIMP1 (gene 7076)
Put plainly: BSK_hDFCGF_TIMP1: BioMAP Diversity Plus: hDFCGF Assay for TIMP metallopeptidase inhibitor 1 (TIMP1) Biomarker Activity (AID 2283062). As to conditions: primary human foreskin fibroblasts; actives raise or lower the signal. Summed up:
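ELISA readout of TIMP-1 from human dermal foreskin fibroblast cultures 24 h post-dosing. Curves were fitted in both directions against DMSO baseline, with SRB total-protein staining in parallel cultures as a cytotoxicity check.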

Read-out in assay [3]: Monokine induced gamma interferon (MIG), CXCL9 (gene 4283)
The assay is described as follows: BSK_hDFCGF_MIG: BioMAP Diversity Plus: hDFCGF Assay for Monokine induced gamma interferon (MIG) Biomarker Activity (AID 2283063). As to conditions: primary human foreskin fibroblasts; actives raise or lower the signal. Summed up: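 Fibroblasts (human foreskin, primary) dosed, 24 h, MIG by ELISA; fit bidirectional vs DMSO.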

Read-out in assay [4]: Matrix Metallopeptidase 1 (MMP1), MMP1 (gene 4312)
Put plainly: BSK_hDFCGF_MMP1: BioMAP Diversity Plus: hDFCGF Assay for Matrix Metallopeptidase 1 (MMP1) Biomarker Activity (AID 2283064). As to conditions: primary human foreskin fibroblasts; actives raise or lower the signal. Summed up: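 ELISA read-out of MMP1 from human foreskin fibroblasts (primary skin cells), 24 h post-dose. Gain or loss of signal was fitted bidirectionally versus DMSO negative control; cytotoxicity was checked by SRB in parallel cultures.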

Read-out in assay [5]: Vascular cell adhesion molecule 1 (VCAM1), VCAM1 (gene 7412)
The assay is described as follows: BSK_hDFCGF_VCAM1: BioMAP Diversity Plus: hDFCGF Assay for Vascular cell adhesion molecule 1 (VCAM1) Biomarker Activity (AID 2283065).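 For AC50: VCAM-1 protein level quantified by ELISA after 24 h chemical exposure.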 The note with it: primary human foreskin fibroblasts; actives raise or lower the signal. Summed up: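 ELISA read-out of VCAM-1 on human skin fibroblasts, 24 h post-dose; gain or loss of signal fitted bidirectionally against DMSO baseline.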

Read-out in assay [6]: Plasminogen activator inhibitor-1 (PAI1), SERPINE1 (gene 5054)
Put plainly: BSK_hDFCGF_PAI1: BioMAP Diversity Plus: hDFCGF Assay for Plasminogen activator inhibitor-1 (PAI1) Biomarker Activity (AID 2283066). The note with it: primary human foreskin fibroblasts; actives raise or lower the signal. Summed up: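 Human skin fibroblast cultures receive chemical for 24 h before PAI-1 is measured by ELISA; signal changes are fitted bidirectionally against DMSO-treated wells.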

Read-out in assay [7]: Intercellular Adhesion Molecule 1 (ICAM1), ICAM1 (gene 3383)
The assay is described as follows: BSK_KF3CT_ICAM1: BioMAP Diversity Plus: KF3CT Assay for Intercellular Adhesion Molecule 1 (ICAM1) Biomarker Activity (AID 2283067). As to conditions: primary human keratinocytes with fibroblasts; actives raise or lower the signal. Summed up:
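ELISA readout of ICAM-1; KF3CT human skin co-culture (keratinocytes + foreskin fibroblasts), 24 h post-dose; gain/loss fit vs DMSO baseline.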

Read-out in assay [8]: Interferon-gamma inducible Protein 10 (IP10), CXCL10 (gene 3627)
The assay is described as follows: BSK_KF3CT_IP10: BioMAP Diversity Plus: KF3CT Assay for Interferon-gamma inducible Protein 10 (IP10) Biomarker Activity (AID 2283068). As to conditions: primary human keratinocytes with fibroblasts; actives raise or lower the signal. Summed up:
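KF3CT co-culture (keratinocytes + foreskin fibroblasts), 24 h compound, IP-10 by ELISA; bidirectional fit vs DMSO baseline.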

Assay [9] in a line: BSK_KF3CT_SRB: Viability Assessment in the BioMAP Diversity Plus: KF3CT Assay (AID 2283069).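 Note: total protein by sulforhodamine B staining as a cytotoxicity measure; read 24 h after compound addition.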 The note with it: primary human keratinocytes with fibroblasts. Summed up:
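SRB read-out at 560 nm (0.1% stain, TCA-fixed cells) gauges overt cytotoxicity in a human skin keratinocyte–fibroblast co-culture 24 h post-dosing. Signal change was fitted bidirectionally relative to DMSO control.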

Read-out in assay [10]: Interleukin-1 alpha (IL1a), IL1A (gene 3552)
The assay is described as follows: BSK_KF3CT_IL1a: BioMAP Diversity Plus: KF3CT Assay for Interleukin-1 alpha (IL1a) Biomarker Activity (AID 2283070). As to conditions: primary human keratinocytes with fibroblasts; actives raise or lower the signal. Summed up: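 Primary skin co-culture (keratinocytes, foreskin fibroblasts), 24 h exposure; ELISA for IL-1a; bidirectional curve fit vs DMSO.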

Turning to `O=S(=O)(O)C(F)(F)C(F)(F)C(F)(F)C(F)(F)C(F)(F)C(F)(F)F`, the outcome in [1], in [2], in [3], in assay [4], in assay [5] and in [6] was inactive. For the same molecule, the result in assay [7], in [8], in [9] and in assay [10] was inactive.
`C[C@]12CCC(=O)C=C1CC[C@@H]1[C@@H]2CC[C@]2(C)C(=O)CC[C@@H]12`: the outcome in assay [1], in assay [2], in assay [3], in assay [4], in assay [5] and in assay [6] was inactive. Further, the result in assay [7], in assay [8], in assay [9] and in assay [10] was inactive.
In the case of `ClC1=C(Cl)[C@]2(Cl)[C@@H]3[C@H]4C[C@H]([C@@H]5O[C@H]45)[C@@H]3[C@@]1(Cl)C2(Cl)Cl`, the outcome in assay [1], in [2], in assay [3], in assay [4], in [5] and in [7] was inactive. Also, the outcome in assay [8], in assay [9] and in assay [10] was inactive.
On to `Oc1ccc(Cl)cc1Cl`, for which the outcome in assay [1], in assay [2], in assay [3], in assay [4], in [5] and in assay [6] was inactive. The outcome in assay [7], in assay [8], in assay [9] and in assay [10] was inactive.
In the case of `O=C(O)C(F)(F)C(F)(F)C(F)(F)C(F)(F)C(F)(F)C(F)(F)C(F)(F)C(F)(F)C(F)(F)F`, the half-maximal activity concentration (AC50) was 28.5 µM (active) and 48.8 µM (active) and 49 µM (active) in assay [1]; 35 µM (active) and 22.2 µM (active) and 39.3 µM (active) in [2]; 33 µM (active) and 36.5 µM (active) and 37.9 µM (active) in assay [3]; 33.3 µM (active) and 26.9 µM (active) and 40.3 µM (active) in assay [4]; 31.2 µM (active) and 17.9 µM (active) and 19.4 µM (active) in [5]; 33.1 µM (active) and 38.3 µM (active) and 47 µM (active) in [6]. The concentration at half-maximal activity (AC50) in assay [7] was 36.7 µM (active) and 45.8 µM (active) and 54.9 µM (active); in assay [8] it was 17.3 µM (active) and 46.9 µM (active) and 40.5 µM (active); in [9], 33.1 µM (active) and 50.3 µM (active) and 50.8 µM (active); in [10], 33.5 µM (active) and 47.2 µM (active) and 46.8 µM (active).
`O=NN(c1ccccc1)c1ccccc1`: the outcome in assay [1], in assay [2], in assay [3], in [4], in [5] and in assay [6] was inactive. In addition, the result in assay [7], in [8], in assay [9] and in assay [10] was inactive.
Consider `Cc1ccc(O)c(C)c1`, for which the result in assay [1], in assay [2], in [3], in [4], in assay [5] and in assay [6] was inactive. Besides, the outcome in assay [7], in [8], in assay [9] and in assay [10] was inactive.
For `CO/C=C(/C(=O)OC)c1ccccc1COc1cccc(C(F)(F)F)n1`, the AC50 in assay [1] is 10.7 µM (active); in [4], 6.92 µM (active); in [6], 11.1 µM (active). For the same molecule, the outcome in assay [2], in assay [3], in assay [5], in assay [7], in [8] and in assay [9] was inactive. For the same molecule, in [10], the result was inactive.
`CC#Cc1cc(C)nc(Nc2ccccc2)n1`: the result in [1], in assay [2], in assay [3], in assay [4], in assay [5] and in [6] was inactive. Besides, the result in assay [7], in assay [8], in assay [9] and in assay [10] was inactive.
`O=C(O)C(F)(F)C(F)(F)C(F)(F)C(F)(F)C(F)(F)F`: the result in assay [1], in assay [2], in assay [3], in assay [4], in assay [5] and in [6] was inactive. Further, the result in [7], in assay [8], in assay [9] and in assay [10] was inactive.
Regarding `CCOP(=S)(OCC)SCSC(C)(C)C`, the result in assay [1], in [2], in [3], in assay [4], in assay [5] and in assay [6] was inactive. Moreover, the outcome in assay [7], in [8], in assay [9] and in assay [10] was inactive.
Regarding `CC1=C2C[C@H]3[C@@H](CC=C4C[C@@H](O)CC[C@@]43C)[C@@H]2CC[C@]12O[C@@H]1C[C@H](C)CN[C@H]1[C@H]2C`, the outcome in assay [1], in assay [2], in assay [3], in assay [4], in [5] and in assay [6] was inactive. The outcome in assay [7], in assay [8], in assay [9] and in assay [10] was inactive.
Regarding `COS(=O)(=O)OC`, the result in assay [1], in assay [2], in assay [3], in [4], in [5] and in assay [6] was inactive. In addition, the result in assay [7], in assay [8], in [9] and in assay [10] was inactive.
In the case of `O=C(NC(=O)c1c(F)cccc1F)Nc1cc(Cl)c(OC(F)(F)C(F)F)c(Cl)c1`, the outcome in assay [1], in [2], in [3], in assay [4], in [5] and in [6] was inactive. In addition, the outcome in assay [7], in assay [8], in assay [9] and in assay [10] was inactive.
With `CCC(C)(CC)c1cc(NC(=O)c2c(OC)cccc2OC)on1`, the outcome in [1], in [2], in assay [3], in [4], in assay [5] and in assay [6] was inactive. Further, the result in [7], in assay [8], in [9] and in [10] was inactive.
For the molecule `Oc1ccc(C(c2ccc(O)cc2)(C(F)(F)F)C(F)(F)F)cc1`, the half-maximal activity concentration (AC50) in assay [1] is 13.7 µM (active); in assay [2], 15.8 µM (active); in assay [5] it was 7.41 µM (active); in assay [6], 12.8 µM (active); in assay [7], 37.7 µM (active); in assay [8], 17.3 µM (active). Moreover, the concentration at half-maximal activity (AC50) is 24.1 µM (active) in assay [9] and 32.1 µM (active) in assay [10].
On to `Nc1ccc(-c2ccc(N)cc2)cc1`, for which the outcome in [1], in assay [2], in [3], in [4], in assay [5] and in assay [6] was inactive. For the same molecule, the outcome in [7], in assay [8], in [9] and in [10] was inactive.
